Bioassay records deposited in PubChem BioAssay by National Center for Advancing Translational Sciences (NCATS).
In the library only some 12% were active in any assay of this set; here they are far more common.
Sm TGR block: inhibitors of Schistosoma mansoni thioredoxin glutathione reductase. 360,000 compounds, 3% hits. Q962Y6. purified TGR, DTNB reduction, TNB absorbance 405 nm. Potency, µM (series often up to 114 µM), inactives show at the top dose activity change, negative = inhibition, hits mostly inhibitors; further: on the % scale 0 is the no-effect control and ±100 the full control effect; nearly all actives have a fitted effect of over 60% in size
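Kinetic colorimetric format: TGR-catalysed, NADPH-driven DTNB reduction monitored via TNB absorbance. Enzyme dispensed at 20 nM; compound exposure 15 min at room temperature before reaction start.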
Pf growth 96h: P. falciparum growth inhibition at 96 hours; P. falciparum luciferase reporter growth, 96 h; Potency, µM (doses to about 28.7 µM), inactives show at the top dose activity change, negative = inhibition, actives largely listed as inhibitors; 320,000 compounds, 6.9% hits; further: on the % scale 0 is the no-effect control and ±100 the full control effect
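Cell-based qHTS: luciferase-tagged P. falciparum in erythrocytes (2% hematocrit, 0.05% parasitemia final) incubated with compounds for 96 hours, 37 C, 5% CO2; luciferase detection reagent then added and luminescence measured.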
AmpC no deterg: AmpC beta-lactamase inhibition without detergent | AmpC nitrocefin hydrolysis, absorbance 480 nm, 0.0001% Triton | P00811 | 330,000 compounds, 0.52% hits | AID 485341 | Potency, µM (highest dose often 57.1 µM), without a hit: at the top dose activity change, negative = inhibition, most hits filed as inhibitors;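 further: plate controls were no compound for no effect and no enzyme for full effect; nearly all actives have a fitted effect of over 20% in size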
Target sequence (P00811 whole entry, looked up): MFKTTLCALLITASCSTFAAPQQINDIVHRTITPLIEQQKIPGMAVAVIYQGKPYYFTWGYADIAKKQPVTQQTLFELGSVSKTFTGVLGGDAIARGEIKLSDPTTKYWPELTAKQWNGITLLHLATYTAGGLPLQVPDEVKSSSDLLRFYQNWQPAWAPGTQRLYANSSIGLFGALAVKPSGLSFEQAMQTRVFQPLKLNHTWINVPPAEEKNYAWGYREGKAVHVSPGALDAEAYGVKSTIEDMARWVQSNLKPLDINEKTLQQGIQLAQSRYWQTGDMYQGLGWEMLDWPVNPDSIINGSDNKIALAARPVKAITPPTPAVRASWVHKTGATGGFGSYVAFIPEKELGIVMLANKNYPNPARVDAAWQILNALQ
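20 mM phosphate pH 7.0 + 0.01% (detergent screen) or 0.0001% Triton X-100; 5.3 nM AmpC reagent; cpd preinc 15 min RT; nitrocefin (800 uM stock) to start; A480 q20 s × 4 min; Activity was normalised to no-enzyme and no-compound control wells.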
SARS PLP yeast: inhibitors of SARS-CoV papain-like protease in yeast | S. cerevisiae expressing SARS-CoV PLpro, growth rescue | Potency, µM (top dose mostly 32.9 µM), without a hit: at the top dose activity, positive = growth rescue, most hits filed as activators | 330,000 compounds, 0.19% hits | AID 485353; calls by dose curve; further: 0% is about no effect; nearly all actives have a fitted effect of over 55% in size
AmpC inh detg: inhibitors of E. coli AmpC beta-lactamase with detergent; 370,000 compounds, 0.041% hits; AID 485294; P00811; Potency, µM (highest dose often 114 µM), for inactives: at the top dose activity change, negative = inhibition, most hits filed as inhibitors; AmpC hydrolysis of nitrocefin, absorbance 480 nm, 0.01% Triton;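 further: 0% = no-compound wells and -100% = no-enzyme wells; nearly all actives have a fitted effect of over 25% in size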
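AmpC (5.3 nM in the dispensed reagent) in 20 mM phosphate pH 7.0 with 0.01% (detergent screen) or 0.0001% Triton X-100 was preincubated with compounds for 15 min at room temperature. Nitrocefin was then added from an 800 uM solution, and hydrolysis was followed at 480 nm.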
Pf growth 48h: inhibits P. falciparum growth in the first generation, 48 h | P. falciparum luciferase growth in erythrocytes, 48 h | Potency, µM (series often up to 28.7 µM), inactives show at the top dose activity change, negative = inhibition, usual class: inhibitors | 310,000 compounds, 5.9% hits | AID 504832; further: on the % scale 0 is the no-effect control and ±100 the full control effect
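Here the parasites carry a stable luciferase gene and grow inside erythrocytes in Albumax-based RPMI medium with compound for one erythrocytic cycle. Activity is scored as loss of luminescent signal.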
Starred values were filed as active, the others as inactive. Unless noted, the call rests on the fitted dose curve; in most records, active means well fitted curve in the direction sought with a large enough effect; inconclusive means small, poorly fitted or top-dose-only effect, or another doubt; inactive means no such curve, though single readings can be large; an effect the other way counts as inactive or inconclusive. Potency means the concentration at half of the fitted maximal effect.

Screening CCc1ccc(-n2nc(C)c3c(C)cc(=O)n(CC(=O)Nc4cc(C)ccc4C)c32)cc1 returned Sm TGR block -7.0% and AmpC inh detg -10.3%.
`COc1cccc(-c2noc(N)c2C#N)c1` gave Sm TGR block inconclusive, Pf growth 96h -2.5%, AmpC no deterg -24.4%, SARS PLP yeast -3.5%, AmpC inh detg 10.0% and Pf growth 48h 7.38µM*.
`CCCN(CCC)C(=O)CC(c1ccccc1)c1cc(Br)ccc1O` (configuration not stated) gave Sm TGR block 18.2%, AmpC no deterg -25.1%, SARS PLP yeast -13.0%, AmpC inh detg inconclusive and Pf growth 48h 13.1µM*.
`CC(C)CCn1c(O)c(N=NC(=O)Cn2ccc(C(F)(F)F)n2)c2ccccc21` gave Sm TGR block -6.4%, Pf growth 96h -18.7%, AmpC no deterg -15.0%, SARS PLP yeast 2.0%, AmpC inh detg -14.5% and Pf growth 48h 4.9%.
Screening COc1ccc(NCC(=O)N/N=C/c2c(C)nn(Cc3ccccc3)c2Cl)cc1 returned Sm TGR block -21.3%, Pf growth 96h inconclusive, AmpC no deterg 0.6%, SARS PLP yeast -4.8%, AmpC inh detg inconclusive and Pf growth 48h inconclusive.
Screening CNc1oc(-c2cccs2)nc1S(=O)(=O)c1ccccc1 returned Sm TGR block -17.9%, Pf growth 96h -5.2%, AmpC no deterg -11.4%, SARS PLP yeast 0.8%, AmpC inh detg -0.4% and Pf growth 48h -7.3%.
Screening CCOc1cc(N2CCOCC2)c(OCC)cc1NC(=O)COc1cccc(CC)c1 returned Sm TGR block -5.7%, Pf growth 96h inconclusive, AmpC no deterg 6.1%, SARS PLP yeast -1.8%, AmpC inh detg 4.0% and Pf growth 48h 10.4µM*.
CCOc1ccccc1C(=O)Nc1cc(C(=O)NCC(C)C)ccc1Cl was read as Sm TGR block 2.3%, Pf growth 96h 1.65µM*, AmpC no deterg -40.1%, SARS PLP yeast -1.9%, AmpC inh detg 5.0% and Pf growth 48h 7.38µM*.
Screening COC(Cn1c2c(c3cc(C)ccc31)CCCC2NCc1ccccc1)OC (configuration not stated) returned Sm TGR block 3.98µM*, Pf growth 96h inconclusive, AmpC no deterg 43.2%, SARS PLP yeast -1.2%, AmpC inh detg 0.0% and Pf growth 48h inconclusive.
`CCNC(=S)N1CCN(C(c2ccccc2)c2ccccc2)CC1` gave Sm TGR block -7.7%, Pf growth 96h 8.28µM*, AmpC no deterg inconclusive, SARS PLP yeast -0.8%, AmpC inh detg -14.9% and Pf growth 48h 13.1µM*.
C/C(=N\NC(=O)c1ccc(C)cc1)c1c(C)[nH]n(-c2ccccc2)c1=O was read as Sm TGR block 0.0%, Pf growth 96h 14.7µM*, AmpC no deterg -35.2%, SARS PLP yeast inconclusive, AmpC inh detg 0.5% and Pf growth 48h -4.3%.
CCCSc1nsc(NC(=O)CCC)n1 was read as Sm TGR block -4.6%, Pf growth 96h 3.7µM*, AmpC no deterg -16.4%, SARS PLP yeast -2.4%, AmpC inh detg -3.8% and Pf growth 48h inactive.
`COc1cccc(C(C(=O)NC2CCCCC2)N(C(=O)c2ccco2)c2ccc(-n3cnnn3)c(C)c2)c1` (configuration not stated) gave Sm TGR block -4.9%, Pf growth 96h -9.6%, AmpC no deterg 169.4%, SARS PLP yeast -14.8%, AmpC inh detg -13.3% and Pf growth 48h 14.7µM*.
O=C(C1CCCCN1S(=O)(=O)c1ccc(F)cc1)N1CCN(c2ccccc2F)CC1 (configuration not stated) was read as Sm TGR block -7.3%, Pf growth 96h 4.65µM*, AmpC no deterg 16.0%, SARS PLP yeast 3.2%, AmpC inh detg -12.2% and Pf growth 48h -6.6%.
For Cc1ccc(-n2ncc3c(N4CCCCC4)ncnc32)cc1 the results were Sm TGR block 2.7% and AmpC inh detg 6.3%.
Screening COc1ccc(S(=O)(=O)NCCc2cn3ccsc3n2)cc1OC returned Sm TGR block 39.8µM* and AmpC inh detg -1.4%.
For Cn1c(=O)c2ncn(CC(=O)O)c2n(C)c1=O the results were Sm TGR block 5.7%, Pf growth 96h 7.6%, AmpC no deterg -26.2%, SARS PLP yeast -1.1%, AmpC inh detg 5.3% and Pf growth 48h 17.9%.
Screening Cc1ccc(-c2cccc(CN3CCN(C4CCN(C(C)C)CC4)C(CCO)C3)c2)o1 (configuration not stated) returned Sm TGR block inconclusive, Pf growth 96h 34.7%, AmpC no deterg 62.9%, SARS PLP yeast 0.9%, AmpC inh detg -7.0% and Pf growth 48h 10.4µM*.
Screening CC(C)c1ccc(S(=O)(=O)NCc2ccc3c(c2)OCO3)cc1 returned Sm TGR block 4.0%, Pf growth 96h 10.4µM*, AmpC no deterg -45.5%, SARS PLP yeast -10.1%, AmpC inh detg inconclusive and Pf growth 48h 6.5%.
COc1ccc(C(C)=O)cc1COC(=O)c1ccc2c(c1)OCO2 was read as Sm TGR block inconclusive, Pf growth 96h inconclusive, AmpC no deterg -24.5%, SARS PLP yeast -7.1%, AmpC inh detg -11.0% and Pf growth 48h 6.9%.
`COc1ccc(C)cc1N=Nc1ccc(O)c2ncccc12` gave Sm TGR block 0.2%, Pf growth 96h inconclusive, AmpC no deterg -9.6%, SARS PLP yeast inconclusive, AmpC inh detg 8.8% and Pf growth 48h 2.62µM*.
`O=C(NC1CCCCCC1)C1CCN(S(=O)(=O)c2cnc[nH]2)CC1` gave Sm TGR block 2.0%, Pf growth 96h inconclusive, AmpC no deterg -9.6%, SARS PLP yeast 2.7%, AmpC inh detg -3.8% and Pf growth 48h inconclusive.
Cc1ccc(S(=O)(=O)N(C(=O)c2ccncc2)c2ccc(OC(=O)c3ccncc3)c3ccccc23)c(C)c1 was read as Sm TGR block 17.8µM*, Pf growth 96h 9.28µM*, AmpC no deterg 67.3%, SARS PLP yeast -6.2% and AmpC inh detg -4.6%.
